# aGal spleen mod = alpha-galactosidase A (human) modulation. P06280. human spleen homogenate, 4MU-alpha-Gal fluorescence, 40 min. Potency, µM (series often up to 80 µM), for the others: top-dose activity change, negative = inhibition, hits mostly inhibitors. hit rate 0.008% among 240,000;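 note: potency is the fitted concentration of half-maximal effect; 0% = enzyme with vehicle and -100% = no enzyme basal signal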
#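 Human spleen homogenate (1 ug) was the enzyme source, with 4-methylumbelliferyl-alpha-D-galactopyranoside (1 mM final) in pH 5.0 citrate buffer with 0.01% Tween-20. Compounds were titrated; after 40 min at 37C, NaOH/glycine stop, 4-MU fluorescence read; AC50 from Hill fits.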
# GAA spleen mod = lysosomal alpha-glucosidase (human) modulation; hit rate 0.006% among 240,000; human spleen homogenate, 4-MU-alpha-glucoside fluorescence; Potency, µM (series often up to 79.9 µM), for inactives: top-dose activity change, negative = inhibition, usual class: inhibitors; AID 2112;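 note: potency is the fitted concentration of half-maximal effect; 0% = enzyme with vehicle and -100% = no enzyme basal signal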
#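 Human spleen homogenate (1 ug) incubated with compounds and 1 mM 4-methylumbelliferyl-alpha-D-glucopyranoside in pH 5.0 citrate/phosphate buffer, 37 C, 40 min. Stopped at pH 10; 4-MU fluorescence (Ex 365/Em 440 nm); AC50 by Hill fit.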
# GAA glycogen = GAA glycogen-cleavage inhibition or activation; P10253; recombinant GAA, glycogen substrate, Amplex Red glucose oxidase fluorescence; Potency, µM (series often up to 76.4 µM), inactives show at the top dose activity change, negative = inhibition, usual class: inhibitors; hit rate 0.38% among 300,000; AID 2100;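 note: potency is the fitted concentration of half-maximal effect; 0% = full enzyme reaction and -100% = no-enzyme basal signal; the screen sought inhibitors and activators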
#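 Recombinant human enzyme (4 nM); glycogen substrate; 37 C, 40 min, pH 5.0. Readout: coupled glucose oxidase/Amplex Red fluorescence.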
# GAA inh = alpha-glucosidase (human) inhibition; P10253; purified human GAA, 4-MU-alpha-glucoside fluorescence; Potency, µM (doses to about 76.9 µM), for inactives: at the top dose activity change, negative = inhibition, most hits filed as inhibitors; hit rate 0.005% among 200,000;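 note: potency is the fitted concentration of half-maximal effect; plate controls were uninhibited enzyme wells for no effect and no-enzyme background for full effect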
#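 Fluorogenic assay: 4 nM human alpha-glucosidase with 400 uM 4-methylumbelliferyl-alpha-D-pyranoside in 50 mM citrate/phosphate, 0.005% Tween-20, pH 5.0, 20 min at room temperature. Compounds tested up to 77 uM; AC50 from Hill fits.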
# N370S GC mod = inhibits or activates N370S mutant glucocerebrosidase | N370S GC spleen homogenate, 4MU-glucoside fluorescence | Potency, µM (titrated, usually from 59.4 µM), without a hit: at the top dose activity change, negative = inhibition, most hits filed as inhibitors | hit rate 0.092% among 330,000 | P04062;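 note: potency is the fitted concentration of half-maximal effect; 0% = full enzyme activity and -100% = no enzyme basal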
# GLA inh pH 4.5 = inhibitors of human alpha-galactosidase A at pH 4.5. P06280. purified enzyme, 4-MU-alpha-Gal fluorescence, pH 4.5. activity change, negative = inhibition, % at 105 µM. 230,000 tested, under 10 active. AID 1467;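 note: 0% = full activity with enzyme and -100% = basal without enzyme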
# Target sequence (P06280 whole entry, looked up): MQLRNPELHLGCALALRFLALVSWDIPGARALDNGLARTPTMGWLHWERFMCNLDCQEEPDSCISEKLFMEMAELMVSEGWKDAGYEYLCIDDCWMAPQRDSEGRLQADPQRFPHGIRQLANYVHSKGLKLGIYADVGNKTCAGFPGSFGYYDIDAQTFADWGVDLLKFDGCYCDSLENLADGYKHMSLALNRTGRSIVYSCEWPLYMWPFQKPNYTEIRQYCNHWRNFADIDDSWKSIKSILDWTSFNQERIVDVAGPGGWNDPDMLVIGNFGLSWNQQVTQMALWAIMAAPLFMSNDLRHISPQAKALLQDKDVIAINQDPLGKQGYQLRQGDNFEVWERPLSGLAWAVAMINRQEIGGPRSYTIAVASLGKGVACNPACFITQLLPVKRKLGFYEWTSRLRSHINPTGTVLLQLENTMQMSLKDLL
# Active calls of the source: *; ? = inconclusive; / = no result shown; ! = a repeat was not active; [ ] = dose if it differs, or a comment. Compounds with a hit are over-represented: about 0.43% of the library has one in this group of screens. Calls come from the whole dose curve; as a rule, active = well fitted curve in the direction sought with a large enough effect; inconclusive = small, poorly fitted or top-dose-only effect, or another doubt; inactive = no such curve, though single readings can be large; an effect the other way counts as inactive or inconclusive.
SMILES,aGal spleen mod,GAA spleen mod,GAA glycogen,GAA inh,N370S GC mod,GLA inh pH 4.5
CCOC(=O)CC(=O)CSc1nc2ccc(C)cc2cc1C#N,4.7%,-2.3%,-3.9%,?,22.4µM*,-6.7
CN1C(=O)/C(=C/C=C2\SCCN2C)N(C)C1=S,-2.6%,-3.1%,11.2µM*,?,-10.1%,-10.9[21.1 µM]
COc1ccccc1N1CCN(CCCCN2C(=O)c3ccccc3C2=O)CC1,10µM*!,2.7%,/,/,4.8%,1.3
Cc1c(NC(=O)CN2CCN(c3ccc(O)cc3)CC2)c(=O)n(-c2ccccc2)n1C,0.1%,6.1%,3.98µM*,2.1%,-3.3%,-19.2
FC(F)(F)c1cccc(NC(=S)NCc2ccccn2)c1,0.0%,3.8%,-2.8%,4.4%,6.5%,-0.5
CCC(=Nc1ccccc1O)C1=C(O)CC(c2ccccc2)CC1=O (centres undefined),-3.3%,-4.0%,12.6µM*,/,-21.1%,1.3
Oc1ccc(/C=N/NC(=S)NCc2ccco2)cc1,-3.4%,-3.0%,28.2µM*,-1.6%,-7.2%[12.8 µM],1.6
Cc1ccccc1CN1C(=O)/C(=C\c2ccc(C(=O)NCCN3CCOCC3)cc2)Sc2ccccc21,/,/,0.2%[76.3 µM],/,?,/
CN(Cc1cccs1)c1nc(-c2cccnc2)nc2ccccc12,4.1%,7.6%,-5.8%,-7.0%,23.9%,1.2
Cc1cccn2c(=O)c(C=Nc3c(C)n(C)n(-c4ccccc4)c3=O)c(N3CCCC3)nc12,-4.1%,-3.3%,11.2µM*,-2.3%,6.4%,7.7
NC(=S)N/N=C/c1c(O)ccc2ccccc12,?,17.7%,?,/,-4.3%,-16.8
O=C(NNc1nc2cc3c(cc2s1)OCCO3)c1ccc(F)cc1,-5.5%,2.4%,24.0%,-7.2%,-2.8%,-5.2
O=C(CCc1ccc(O)cc1)NNC(=S)NCCc1ccccc1,-2.5%,-11.4%,?,1.6%,-4.6%,6.2
O=C1CCCC2=C1Sc1ccccc1N2,4.5%,8.1%,7.08µM*,/,2.5%,3.2
O=C(CN1C(=O)COc2ccc(S(=O)(=O)N3CCCCCC3)cc21)Nc1cccc(Cl)c1,/,/,6.1%[76.3 µM],/,/,/
CN1c2cccc3cccc(c23)N(C)C1c1cccs1,3.7%,2.9%,?,0.8%,10.2%,-0.2
Cc1c(C(=O)O)c2cc(O)ccc2n1-c1ccccc1,-21.3%,-6.1%,25.1µM*,-3.2%,-3.7%,4.8
c1cncc(-c2nccc(NCc3cccs3)n2)c1,-4.9%,5.3%,/,/,-25.8%,/
C#CCn1c(=O)c2c(nc(/C=C/c3cccc(OC)c3)n2C)n(CCCOP(=O)(O)O)c1=O,?,10.6%,/,/,4.9%,/
CC(C)[C@@H](OCc1ccccc1)[C@H](C)/C=N\OC[C@@H](O)[C@@H]1O[C@@H]2OC(C)(C)O[C@@H]2[C@H]1O,7.1%[17.5 µM],-1.8%[17.4 µM],/,/,-6.2%[12.8 µM],/
COC(=O)c1[nH]c2ccc(C)cc2c1NS(=O)(=O)c1ccc(F)cc1,8.4%,-4.9%,10µM*,8.5%,-36.3%,7.8
COCCNC(=S)N/N=C/c1ccc(N2CCOCC2)cc1,2.9%,3.9%,?,4.8%,-2.2%,8.9
CC(=O)OC[C@@H]1O[C@H](CCO/N=C(\C)CCC(=O)OC[C@@H]2O[C@H](C#Cc3ccccc3)C=C[C@@H]2Oc2ccc(C)cc2)C=C[C@@H]1OC(C)=O,5.8%[17.5 µM],2.1%[17.4 µM],/,/,8.8%[12.8 µM],/
CC1(C)CC(=O)C2=C(C1)NC1=C(C(=O)c3ccccc31)C2c1cc([N+](=O)[O-])ccc1O (centres undefined),0.2%,-3.8%,-24.2%,/,14.1µM*,-4.2
C/C(CCC(=O)OC[C@@H]1O[C@H](C#Cc2ccccc2)C=C[C@@H]1Oc1ccc(C)cc1)=N/O[C@@H](C)c1cn([C@H]2COC[C@H]2O)nn1,5.8%[17.5 µM],3.9%[17.4 µM],/,/,-9.1%[12.8 µM],/
COc1ccc(NC(=O)c2nc(SCc3ccccc3F)ncc2Cl)cc1,/,/,16.9%[76.3 µM],/,/,/
COCCNc1nc(-c2ccccc2Cl)nc2ccccc12,-7.1%,-4.8%,/,/,7.94µM*,/

# Screening data as filed in PubChem.
